# In PubChem BioAssay (NCI):
# The panel holds about 83,000 compounds, 20% with a hit somewhere; the sample as a whole holds those more often.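 The endpoint reported here, percent growth, reads 100 for growth as untreated, 0 for no net growth and -100 for all cells dead.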 Values without a mark were called inactive. Active and inactive are the calls of the source. The calls were made as follows: active = growth percent below 10; inactive = the rest.
# Tests used:
# Experiment in all cases: NCI-60 one-dose screen, 48 h (100 = growth as untreated, 0 = no growth, -100 = all killed)
# Conditions in all cases: 10 µM unless noted
# [1] = system: SK-MEL-2 melanoma
# [2] = system: SN12C renal
# [3] = system: UO-31 renal
# [4] = system: TK-10 renal
# [5] = system: ACHN renal
# [6] = system: CAKI-1 renal
# [7] = system: A498 renal
# [8] = system: CCRF-CEM leukemia
# [9] = system: SR leukemia
# [10] = system: RPMI-8226 leukemia
# [11] = system: OVCAR-8 ovarian
# [12] = system: OVCAR-5 ovarian
# [13] = system: OVCAR-4 ovarian
# [14] = system: SK-OV-3 ovarian
# [15] = system: IGROV1 ovarian
# [16] = system: OVCAR-3 ovarian
# [17] = system: HS 578T breast
# [18] = system: NCI/ADR-RES ovarian
# [19] = system: MOLT-4 leukemia
Structure (SMILES),growth [1] [%],growth [2] [%],growth [3],growth [4],growth [5],growth [6],growth [7],growth [8] [%],growth [9] [%],growth [10],growth [11] [%],growth [12] [%],growth [13] [%],growth [14],growth [15],growth [16],growth [17],growth [18] [%],growth [19] [%]
NC(=O)c1cc(Br)cc(Br)c1NS(=O)(=O)c1ccccc1,110,95.9,75%,130%,100%,89.8%,96.1%,91.8,101,97.2%,114,108,95.8,102%,94.9%,106%,105%,103,
COc1ccc(CCN2C(=O)CCC3=C2CCCC3=O)cc1OC,122,101,81.8%,114%,100%,109%,103%,,101,98.1%,102,104,102,100%,108%,120%,,98.2,103
CCCCNCCCN(CCCC)CCCNCCCC,112,89,83.7%,97.3%,104%,91.1%,94.6%,,108,99.6%,96,108,,100%,99.5%,107%,80.2%,99.9,103
COc1c(Br)cc(C(c2cc(Br)c(OC)c(Br)c2)c2ccccc2C(=O)O)cc1Br,114,96,68.9%,106%,91.2%,91.6%,107%,,80.9,88.7%,,99.1,,106%,95.7%,109%,101%,98.8,89.4
O=c1ncc(-c2ccc(C(F)(F)F)cc2)c(NC2CCCCCC2)[nH]1,50.9,45.9,52.3%,65.1%,24.4%,93%,84.4%,46.4,69,5% (active),,91.3,53.5,83.9%,51%,-2.84% (active),68.6%,102,77.7
Cn1c(N2N=C(c3ccc(Cl)cc3)CC2c2ccccc2)nc(-c2ccccc2)c(C#N)c1=O (configuration not stated),78.4,67.3,60.5%,117%,77.2%,63.7%,79.6%,,58.8,54.9%,73.8,99.6,89.4,,79%,71.7%,86.5%,82.9,60.1
Cc1nn(-c2ccccc2)c2nc(N)c(C3=NCCO3)nc12,111,96.8,73.5%,128%,83%,78.4%,92.1%,,104,87.2%,95.9,93.3,,94.2%,94.4%,114%,82.2%,101,101
CCOC(=O)Nc1cc(-c2ccc(C)c(NS(C)(=O)=O)c2)nn2c(C)nnc12,13.5,32,-1.22% (active),-3.12% (active),8.87% (active),3.16% (active),-7.14% (active),24.5,24.9,,,32.2,22.8,4.31% (active),-45.6% (active),-10.4% (active),9.38% (active),53.3,18.9
